Hits are enriched below; roughly 2.6% of the tested compounds scored in any of these assays.
Cruzain noTriton – qHTS Assay for Promiscuous and Specific Inhibitors of Cruzain (without detergent). Potency, µM, usual class: inhibitors. AID 1476, 2009. actives 2.3% (n = 200,000). purified cruzain, Z-FR-AMC fluorescence, no detergent; further: nearly all actives have a fitted effect of over 40% in size
Target sequence (P25779 123-467 limits assumed): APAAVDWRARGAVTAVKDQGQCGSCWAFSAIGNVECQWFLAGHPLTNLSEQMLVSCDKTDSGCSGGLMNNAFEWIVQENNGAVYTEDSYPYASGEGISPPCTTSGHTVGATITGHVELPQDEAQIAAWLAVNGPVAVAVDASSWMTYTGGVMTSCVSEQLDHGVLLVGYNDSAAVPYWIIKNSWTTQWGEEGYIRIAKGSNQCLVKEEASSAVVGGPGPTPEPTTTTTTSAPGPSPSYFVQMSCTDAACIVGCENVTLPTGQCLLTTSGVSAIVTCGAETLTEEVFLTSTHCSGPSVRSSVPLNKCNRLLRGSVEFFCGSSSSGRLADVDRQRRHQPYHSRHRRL
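Purified cruzain at 1.5 nM, pre-incubated 15 min with compound at room temperature in 100 mM sodium acetate pH 5.5, 5 mM DTT, 0.00005% Triton X-100. Reaction started with 2 uM Z-FR-AMC; AMC fluorescence increase over 60 s gives rate.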
Cruzain Triton – qHTS Assay for Promiscuous and Specific Inhibitors of Cruzain (with detergent) | purified cruzain, Z-FR-AMC fluorescence, 0.01% Triton | Potency, µM, hits mostly inhibitors | actives 0.43% (n = 200,000); further: nearly all actives have a fitted effect of over 40% in size
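Detergent-containing arm of a paired screen for aggregation-based inhibition: 0.01% Triton X-100 present. Cruzain at 1.5 nM cleaved 2 uM Z-FR-AMC at pH 5.5 with 5 mM DTT; AMC fluorescence gain over 60 s measured activity.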
Large screens that a line does not name were inactive. The call rests on the fitted dose curve; in most records, active means well fitted curve in the direction sought with a large enough effect; inconclusive means small, poorly fitted or top-dose-only effect, or another doubt; inactive means no such curve, though single readings can be large; an effect the other way counts as inactive or inconclusive.

COC(=O)C1CN(C#N)N(c2ccc(Cl)cc2)C12c1ccccc1-c1ccccc12 (stereo unspecified)	Cruzain noTriton 25µM
C/C(=N\Nc1nc(-c2ccc(C)cc2C)cs1)c1cc2ccccc2oc1=O	Cruzain noTriton inconclusive
COc1ccc(-c2nn(-c3ccccc3)cc2/C=N/NC(N)=S)cc1OC	Cruzain noTriton 0.631µM, Cruzain Triton 1.58µM
O=C(c1ccccc1)c1c2c(cc3sc4ccccc4[n+]13)-c1cccc3cccc-2c13	Cruzain noTriton 25µM
Cc1cccc(OC(C)C(=O)NCC2(N(C)C)CCCCC2)c1C (stereo unspecified)	none
Cc1cc(C)c2c(NC(=O)c3ccccc3Cl)c(C(=O)Nc3ccc(C)c(C)c3)sc2n1	none
CCCC/C=C/C(NC(=O)c1ccc(-c2ccccc2)cc1)c1ccccc1 (stereo unspecified)	Cruzain noTriton 15.8µM
COc1nc(Nc2cccc(C)c2)nc(N2CCCCC2)n1	none
CCCc1nnc(NC(=O)C(CC)Sc2nnc3c4ccccc4n(C)c3n2)s1 (stereo unspecified)	none
COc1cccc(OC)c1OCCOc1ccc(C(=O)c2ccccc2)cc1	none
CC(C)Sc1nc2c(c(=O)n(C)c(=O)n2C)n1C	none
CCN1CC=C2C(C#N)=C(N)C(C#N)(C#N)[C@H](c3cccc(OC)c3OC)[C@H]2C1	none
Cc1cc(C=C2C(=O)c3ccccc3C2=O)c(C)n1-c1ccccc1	Cruzain noTriton inconclusive
O=C(CSc1nc2ccccc2s1)N1c2ccccc2Sc2ccc(C(F)(F)F)cc21	Cruzain noTriton 10µM
Cc1cc(Br)ccc1NC(=O)C1CCN(S(=O)(=O)c2ccc(Br)s2)CC1	none
Cc1no[n+]([O-])c1COc1ccc(/C=C2\NC(=S)NC2=O)cc1	Cruzain noTriton 32µM
CC(=O)Cc1nsc(NC(=O)c2ccc(-c3cccc(C(F)(F)F)c3)o2)n1	none
CCCCOC(=O)Nc1nnc(-c2ccccc2OC)s1	Cruzain noTriton 16µM
C[C@@H](C(=O)Nc1ccc2ccccc2c1)[C@@H]1C[C@@]1(C)[C@@H](NS(=O)(=O)c1ccccc1)c1ccccc1	Cruzain noTriton inconclusive
COc1cccc(Nc2nc(-c3sc(NC(=O)c4ccco4)nc3C)cs2)c1	Cruzain noTriton inconclusive
CCOCCCNC(=O)C1CCCN1S(=O)(=O)c1ccc(Cl)cc1 (stereo unspecified)	none
NO	none
O=[N+]([O-])c1ccc(OC/C=C2\Oc3ccc([N+](=O)[O-])cc3C2N2CCOCC2)cc1 (stereo unspecified)	none
O=C1NC(=S)N/C1=C\c1cccc([N+](=O)[O-])c1	Cruzain noTriton inconclusive
O=[N+]([O-])c1ccc(N2CCOCC2)cc1NC(c1ccccc1)c1ccccc1	Cruzain noTriton inconclusive
O=C(CCCn1c(=S)[nH]c2cc3c(cc2c1=O)OCO3)N1CCN(C2CCCCC2)CC1	none
COCCn1c(C)cc(C2=NNC(=Nc3ccc(OC)cc3)SC2)c1C	none
Cc1cc2c(cc1C)CSC(c1c(O)ccc3ccccc13)SC2	Cruzain noTriton inconclusive
COC(=O)c1cc(C(=O)OC)cc(N2C(=O)CC(NNC(=O)c3ccccc3Cl)C2=O)c1 (stereo unspecified)	none
O=c1c(O)c(-c2cc(O)c(O)c(O)c2)oc2cc(O)cc(O)c12	Cruzain noTriton 13µM, Cruzain Triton inconclusive
O=C1OCC2=C1C(c1ccc(F)cc1)Sc1ccccc1N2 (stereo unspecified)	none
CC(C)CN(CCCNC(=O)CN1C(=O)COc2ccc(S(=O)(=O)N3CCCCCC3)cc21)CC(C)C	none
O=c1c(O)c(-c2ccccc2)oc2cc(O)cc(O)c12	none
O=C(CCC(=O)c1ccc(F)cc1)Nc1ccccc1Cl	none
C=CCn1c2ccccc2c2nnc(SC(CC)C(=O)Nc3sc4c(c3C#N)CCCC4)nc21 (stereo unspecified)	Cruzain noTriton 25µM
O=C(Cn1c2ccccc2c(=O)c2ccccc21)N/N=C/c1cc([N+](=O)[O-])ccc1N1CCCCCC1	Cruzain noTriton 6.3µM
O=C(c1ccc2c(c1)N(Cc1cccc(Cl)c1)C(=O)c1ccccc1S2(=O)=O)N1CCCCC1	none
O=C(Nc1ccc(-c2nc3ccccc3s2)c(OC(=O)c2ccccc2)c1)c1ccccc1	Cruzain noTriton 25µM
Cc1ccc(/C=C(\C#N)C(=O)Nc2cccc(Br)c2)o1	Cruzain noTriton 13µM
O=C(CSc1nnc(COc2cccc3ccccc23)o1)N1c2ccccc2CCc2ccccc21	Cruzain noTriton 13µM
COc1cccc(-c2cc(C(F)(F)F)n3nc(C(=O)N4CCC5(CC4)OCCO5)cc3n2)c1	Cruzain noTriton inconclusive
CCC(C(=O)NC1CCCC1)N(C(=O)Cn1nnc(-c2ccc(C)o2)n1)c1cnc2ccccc2c1 (stereo unspecified)	Cruzain noTriton inconclusive
Cc1ccc(OCCSc2nnc(-c3ccncc3)n2C)cc1	none
CCc1nn2c(=O)cc(COC(=O)c3cccc(NC(=O)c4cccs4)c3)nc2s1	none
Cc1ccc(NC(=O)Nc2nnc(N3CCCC3)s2)cc1	none
CCCSc1oc(-c2ccco2)nc1S(=O)(=O)c1ccc(Cl)cc1	none
O=C(CC(C(=O)O)c1ccccc1)Nc1cccc2ccccc12 (stereo unspecified)	none
O=C(CNC(=O)c1ccccc1)OCC(=O)N1c2ccccc2Sc2ccccc21	Cruzain noTriton 10µM, Cruzain Triton 10µM
CC(=O)N1[C@H](C)C=C[C@]1(Cc1ccccc1)C(=O)O	none
CCOC(=O)c1sc(NC(=O)CSc2nc3c(c(=O)n2-c2ccc(C)cc2)SCC3)c(C(=O)OCC)c1C	Cruzain noTriton 6.3µM
CC1CCC(C(=O)NC(C(=O)OCC(=O)c2ccc(Br)cc2)C(C)C)CC1 (stereo unspecified)	Cruzain Triton 14.1µM
O=C(CSc1oc(-c2ccc(F)cc2)nc1S(=O)(=O)c1ccccc1)c1ccc(Cl)cc1	Cruzain noTriton 32µM
O=C(NCCC1=CCCCC1)c1ccc2c(c1)N(Cc1cccc(Cl)c1)C(=O)c1ccccc1S2=O (stereo unspecified)	Cruzain noTriton 13µM
Cc1cc2ccccc2nc1SCC(=O)Nc1nc(-c2ccccc2)cs1	Cruzain noTriton 7.9µM
CCc1ccc(/C=C2\Oc3ccc(C(=O)OC)cc3C2=O)cc1	none
CCCCCCC(=O)N=Nc1c(O)[nH]c2ccc([N+](=O)[O-])cc12	Cruzain noTriton 25µM
CC(C)CNC(=O)C(=O)Nc1c2c(nn1-c1ccc(Cl)cc1)CSC2	Cruzain noTriton inconclusive
COc1ccc(S(=O)(=O)n2ccnc2)cc1C(C)(C)C	none
COc1ccc(CNC(=O)CCNS(=O)(=O)c2cccc3nsnc23)cc1	none
CCCc1cc(C(=O)Nc2sc(C(C)=O)c(C)c2C(=O)OCC)no1	none
COc1ccc(C(=O)COC(=O)c2cccc(NC(=O)c3ccc(OC)c(OC)c3)c2)cc1	Cruzain noTriton inconclusive
COc1ccccc1CNc1nc2nc(C)c(Cl)c(=O)n2[nH]1	none
CCCC1=[N+](CC(=O)c2ccc(C)cc2)CCn2cccc21	none
O=C(N/N=C/c1ccc(Br)s1)c1cccc([N+](=O)[O-])c1	Cruzain noTriton 20µM
N#Cc1cccc(-c2cncnc2-n2ccnc2)c1	none
O=S(=O)(NCCc1csc2nc(-c3ccccc3)nn12)c1cc(F)ccc1F	none

High-throughput results deposited in PubChem BioAssay by National Center for Advancing Translational Sciences (NCATS).
